# Source: PubChem BioAssay AID2314 (National Center for Advancing Translational Sciences (NCATS), 2010)
# Screen size: about 300,000 compounds; about 37,000 (12%) were called active. This is one part of a sample in which actives are shown more often than they occur. Unmarked numbers belong to inactive results. Rule as the data show it: active = max response mostly above about 13% (no sharp cut-off); inactive = mostly below about 14%.
# Assay: Cycloheximide Counterscreen for Small Molecule Inhibitors of Shiga Toxin; also: read at 38.3 µM for the half of the compounds with a filed dose; 0% is about no effect
# Conditions: cell reporter, cycloheximide protein synthesis inhibition counterscreen; stronger effect = higher value
row,Compound,max response
1,CCOc1ccc(CN2CCN(Cc3ccc4cc(F)ccc4n3)CC2CCO)cc1 (stereo unspecified),-3.76%
2,CC(C)c1ccc(/C=C/C(=O)NNC(=O)c2cccnc2)cc1,10.9%
3,COc1cccc(/C=C2/SC(=S)N(CC(=O)NC3C=CS(=O)(=O)C3)C2=O)c1 (stereo unspecified),8.26%
4,O=C(c1ccc(-c2ccccc2)cc1)C1CCCN(C(=O)c2cncs2)C1 (stereo unspecified),-0.779%
5,Cc1ccc(-n2[nH]c(C)c(/C=N/NC(=O)c3cccc([N+](=O)[O-])c3)c2=O)cc1C,34.1% (active)
6,COC(=O)C1=C(C)N(c2ccc(Br)cc2)C(=O)/C1=C\c1ccco1,19.6%
7,Cc1ccc(C)c(S(=O)(=O)Nc2cccc(-n3cnnn3)c2)c1,-4.16%
8,Cc1ccc(C)c(NC(=O)C(OC(=O)c2ccc(C)s2)c2ccccc2)c1 (stereo unspecified),6.66%
9,COc1ccc(N2CCN(C(=O)[C@@H](NC(=O)c3cc(OC)cc(OC)c3)C(C)C)CC2)cc1,-0.698%
10,S=C(NCc1ccc2c(c1)OCO2)NCc1ccco1,28.4% (active)
11,CC1=CC(=C(C#N)c2nc3ccccc3s2)C=C(C)N1c1ccc(F)cc1F,11.6% (active)
12,COc1ccc(-c2cc(C(=O)N3CCN(Cc4ccc5c(c4)OCO5)CC3)on2)cc1OC,-9.89%
13,CSc1ncc(C(=O)Nc2ccc(C)cc2C)c(C)n1,2.97%
14,COc1ccc(NC(=O)c2cnc(NS(=O)(=O)c3ccccc3)nc2)cc1,-2.55%
15,CC1CCN(C(=O)/C(=C\c2ccccc2F)NC(=O)c2ccccc2)CC1,8.12%
16,CCOCCCNC(=O)C(NC(=O)CNC(=O)c1ccccc1)c1ccc(OC)cc1 (stereo unspecified),-3.78%
17,Cc1ccc(C)c(-n2cc(CN3CCN(C(=O)c4ncn[nH]4)CC3)c(-c3ccccc3)n2)c1,-1.39%
18,CN(c1ccc(C(=O)N2CCc3ccccc3C2)cc1)S(C)(=O)=O,18.8%
19,COc1ccc(Nc2ncnc3sc(-c4ccccc4)cc23)c(OC)c1,7.7%
20,O=c1[nH]c(SCc2ccccc2)nnc1-c1ccccc1,11% (active)
21,CCCc1ccc(OCC(=O)NNC(=S)NC(=O)c2ccco2)cc1,-2.62%
22,COc1ccc(-c2nc(SCC(=O)N3CCCC3)n[nH]2)cc1,-1.17%
23,COCc1c(C(=O)N/N=C(\C)c2ccncc2)nnn1-c1nonc1N,-0.414%
24,COc1ccc(NS(=O)(=O)c2ccc(O)c(C(=O)OCC(=O)NC3CCCCC3)c2)cc1,0.885%

row,Compound,max response
1,COc1ccccc1-c1nnc(SCC(=O)Nc2cc(C)on2)o1,2.69%
2,O=C(COC(=O)c1ccc(S(=O)(=O)N2CCc3ccccc3C2)cc1)NC(=O)NCc1ccco1,6.51%
3,Cc1nc2nc(SCC(=O)Nc3cccc(F)c3)[nH]c2cc1Br,1.17%
4,CN(C)c1ccnc2sc(C(=O)c3ccccc3)c(N)c12,57.9% (active)
5,COc1ccccc1C(=O)NNC(=O)c1ccc(NC(=O)c2ccccc2)cc1,-2.29%
6,CCOCCn1c(-c2ccccc2)nc2ccccc21,-1.28%
7,CCN(CC)c1ccc([N+](=O)[O-])c2cccnc12,0.792%
8,COc1ccccc1CNC(=O)c1ccc(CS(=O)(=O)c2ccccc2)o1,-1.73%
9,Cc1nc(N)nc(SCc2ccc([N+](=O)[O-])cc2)c1N,-1.9%
10,COc1ccc(C(=O)/C=C/Nc2ccccn2)cc1,2.25%
11,CC(C)(C)c1ccc(NC(=O)NCc2ccco2)cc1,47.3% (active)
12,CCc1ccc(NC(=O)Nc2ccncc2)cc1,28.8% (active)
13,NC(=O)C1(C(N)=O)OC1c1ccc(Cl)cc1Cl (stereo unspecified),-2.97%
14,Cc1ccc(F)cc1NC(=O)c1cccc(N(C)C)c1,28.9% (active)
15,COc1cccc(-c2cccc(NC(=O)C3CCN(C4CCC4)CC3)c2)c1,-2.09%
16,O=C(COC(=O)c1cc2c(s1)CCCC2)NCc1ccccc1Cl,-0.034%
17,O=C(COC(=O)/C=C/c1cccs1)NC1CCCCC1,-0.796%
18,CS(=O)(=O)c1ccc2nc(NC(=O)C3C4C=CC(C4)C3C(=O)O)sc2c1 (stereo unspecified),2.94%
19,Cc1cc(Cl)ccc1C(=O)C1CCCN(C(=O)c2nonc2C)C1 (stereo unspecified),-0.841%
20,Nn1c(SCc2ccccc2)nnc1C1CCCCC1,38.2% (active)
21,CN(C)N1C(N)=C(C#N)C(c2ccc(Br)cc2)C2=C1CCCC2=O (stereo unspecified),11.2%
22,N#C/C(=C(/O)Cc1cccc2ccccc12)c1nc2ccccc2s1,-8.33%
23,CC1CCN(C(=O)Cn2cc(C(=O)c3ccco3)c3ccccc32)CC1,23% (active)
24,CN(Cc1cccs1)C(=O)Cc1c[nH]c2ccccc12,18.3% (active)

row,Compound,max response
1,NC(=O)CC(NC(=O)Cc1ccc(Br)cc1)c1ccc(NC2CC3CCC2C3)c([N+](=O)[O-])c1 (stereo unspecified),8.14%
2,CCN(CC)CC(=O)Nc1sc2c(c1C(=O)c1ccccc1C)CCC2,-2.82%
3,COc1cc(NC(=O)c2cccs2)ccc1NC(=O)c1ccccc1Cl,28.9% (active)
4,O=C(NCCc1ccccc1)c1ccc(NC2=NC3CS(=O)(=O)CC3S2)cc1 (stereo unspecified),3.38%
5,O=C(Nc1nnc(S(=O)(=O)N2CCOCC2)s1)c1cccc(Br)c1,7.79%
6,CN(C(=O)CC1C(=O)NCCN1Cc1ccc2ccccc2c1)C1CCOCC1 (stereo unspecified),0.547%
7,CC1CCCN(CC(=O)Nc2cc(Cl)ccc2Oc2ccccc2)C1 (stereo unspecified),8.16%
8,CCC1C(=O)NCCN1C(=O)c1ccc2nc(Cc3ccc(OC)cc3)oc2c1 (stereo unspecified),16.3%
9,Cc1ccc(C(=O)N/C(=C\c2cccs2)C(=O)NCCc2ccccn2)cc1C,31.4% (active)
10,O=C(N/N=C\c1cc2c(cc1Cl)OCO2)c1ccc(Br)s1,-4.62%
11,Cc1ccc(CC2CC(=O)N(c3cc(C)ccc3C)C2=O)cc1 (stereo unspecified),-1.67%
12,CCn1c(SCc2ccccc2)nc2c(c1=O)SCC2,-1.78%
13,O=C(Nn1cnnc1)c1ccc([N+](=O)[O-])cc1,-3.89%
14,COc1ccccc1/C=C/C1=NC(=C\N(C)C)/C(=O)O1,10.1% (active)
15,CSc1ccc(S(=O)(=O)N2CCC(C(=O)NCc3ccncc3)CC2)cc1,-2.48%
16,CC(C)(CNC(=O)Cc1ccc(Cl)cc1Cl)N1CCOCC1,-3.1%
17,Nc1ccc(SCCN2C(=O)c3ccccc3C2=O)cc1,30.6% (active)
18,COc1c(C)cc(C(=O)C2CCCN(S(=O)(=O)c3c(C)noc3C)C2)cc1C (stereo unspecified),5.32%
19,CC(NC(=S)Nc1ccccc1)C(c1cccs1)N1CCOCC1 (stereo unspecified),-0.819%
20,COc1ccc(N2CCN(C(=O)c3cn(C)c4ccc(S(=O)(=O)N5CCOCC5)cc4c3=O)CC2)cc1,0.725%
21,CC(=O)Nc1ccc(/C=C/C(=O)c2ccccc2)cc1,30.5% (active)
22,NC(=O)C1CC(=O)N(c2ccc(OCC(=O)NCc3ccccc3)cc2)C1 (stereo unspecified),-2.39%
23,O=C(NNC(=O)c1ccco1)Nc1ccccc1,12.6%
24,COc1ccc2[nH]c(=O)c(CN(Cc3cccnc3)S(=O)(=O)c3ccccc3F)cc2c1,-2.1%

row,Compound,max response
1,Cc1c(Cc2ccccc2)c(=O)oc2cc(OCC(N)=O)ccc12,1.87%
2,Cc1nn(-c2ccccn2)c2c1C(c1ccncc1)C1=C(CC(C)(C)CC1=O)N2 (stereo unspecified),-5.72%
3,Oc1ccc2nc(Cc3ccccc3)[nH]c2c1,20.5% (active)
4,CCOc1ccccc1NC(=O)Cn1ncc2ccc([N+](=O)[O-])cc21,8.74%
5,c1ccc(C(c2ccccc2)N2CCN(Cc3nnnn3C3CCCCC3)CC2)cc1,-1.95%
6,O=C(N/N=C/c1c[nH]c2ccccc12)c1ccccc1O,29.2% (active)
7,O=C1C(=O)N(CCCN2CCOCC2)C(c2ccc([N+](=O)[O-])cc2)/C1=C(\O)c1ccc2c(c1)OCCO2 (stereo unspecified),13.6%
8,Cc1cccc(-n2c(O)c(/C=N/N3CCOCC3)c(=O)[nH]c2=S)c1,-8.26%
9,CC12COC3(C(=O)Nc4ccc(Cl)cn4)CC1CCC32C (stereo unspecified),-1.53%
10,COc1ccc(N2CCN(C(=O)/C(C#N)=C/c3ccccc3)CC2)cc1,14.2% (active)
11,O=C(Oc1cccnc1)c1cc2ccccc2oc1=O,-1.97%
12,Cc1ccc(C(=O)CCC(=O)N(C)CC(=O)Nc2c(Cl)cccc2Cl)cc1,1.06%
13,COc1ccc(Cl)cc1NC(=O)c1cccc(N2C(=O)C3CC=CCC3C2=O)c1 (stereo unspecified),-2.41%
14,COc1ccccc1NC(=O)C(C)OC(=O)CC1CCCC1 (stereo unspecified),0.793%
15,COCCCn1c(SCC(=O)NC2CCCC2)nnc1-c1ccccc1,-2.3%
16,CN(C(=O)CSc1nnc(-c2c[nH]c3ccccc23)o1)C1CCS(=O)(=O)C1 (stereo unspecified),1.22%
17,OC(COc1ccc(F)cc1Cl)CN1CCc2ccccc2C1 (stereo unspecified),-2.68%
18,O=C(c1cccc(S(=O)(=O)Nc2ccccc2Cl)c1)N1CCN(C(=O)c2ccco2)CC1,-0.249%
19,Cc1cccc(NC(=O)c2ccc(COc3ccccc3[N+](=O)[O-])o2)n1,9.42%
20,O=S(=O)(Cc1noc(-c2ccc(OC(F)(F)F)cc2)n1)c1ccc(F)cc1,22.3% (active)
21,Cc1ccc(CNC(=O)C(=O)c2cn(CC(=O)N3CCOCC3)c3ccccc23)cc1,17.6% (active)
22,CC(C)CNC(=O)C(=O)NCC(c1ccc2c(c1)OCO2)N1CCOCC1 (stereo unspecified),-4.38%
23,O=C(Nc1ccc2c(c1)OCO2)c1ccc(N2C(=O)c3ccccc3C2=O)cc1,14.1%
24,CNc1nc(-c2ccccc2)cc(-c2ccccc2)n1,-1.91%
